Experimental data published in the supplement of paper PMC9694430.
Where a name gives a salt, the structure may show the parent alone.

These compounds were tested on LOC_OS01G10900-cb004 (assay: thermal shift delta Tm vs DMSO control; higher = stronger stabilization (binding)). Conditions: 12.5 µM; protein concentration 2 µM.
How it was run: (§1)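 Rice kinase domain constructs were expressed in E. coli, purified, and tested by differential scanning fluorimetry with compound added in DMSO. Each well of a 96-well plate held 19.5 μl of 2 μM kinase in 100 mM potassium phosphate pH 7.5, 150 mM NaCl, 10% glycerol and 5 × SYPRO Orange, and fluorescence was read from 25°C to 95°C at 0.05°C/s. The melting temperature shift is the mean of triplicates, taken against protein with DMSO alone after Boltzmann fitting.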

| SMILES | thermal shift delta Tm [°C] |
| --- | --- |
| COc1cc(C(=O)N2CCC(N3CCN(C)CC3)CC2)ccc1Nc1ncc2c(n1)N(C)c1ccccc1C(=O)N2C | 2.12 |
| Cc1nc(Nc2n[nH]c3c2CN(C(=O)N[C@H](CN(C)C)c2ccccc2)C3(C)C)c2sccc2n1 | 0.23 |
| CC(C)(C)c1cc(NC(=O)Nc2ccc(Oc3ccnc4[nH]c(=O)cnc34)cc2F)n(-c2ccccc2)n1 | 0.63 |
| CN1CC[C@H](c2c(O)cc(O)c3c(=O)cc(-c4ccccc4Cl)oc23)[C@H](O)C1 [Flavopiridol HCl] | 0.17 |
| CCC(=O)Nc1cccc(Oc2nc(Nc3ccc(N4CCN(C)CC4)cc3OC)ncc2Cl)c1 | 0.23 |
| N#CC(=C(/N)Sc1ccccc1N)/C(C#N)=C(\N)Sc1ccccc1N | -0.2 |
| Clc1ccc(C2(c3ccc(-c4cn[nH]c4)cc3)CCNCC2)cc1 | 0.17 |
| O=c1c(O)c(-c2cc(O)c(O)c(O)c2)oc2cc(O)cc(O)c12 [Myricetin] | 1.94 |
| CN1CCN(Cc2ccc(NC(=O)Nc3ccc(Oc4ccnc(N)n4)cc3)cc2C(F)(F)F)CC1 | 0.41 |
| CN1CCN(c2nc(C3=C(c4c[nH]c5ccccc45)C(=O)NC3=O)c3ccccc3n2)CC1 [Sotrastaurin] | 0.77 |
| O=C(c1ccc(/C=C/c2n[nH]c3ccccc23)cc1)N1CCNCC1 | 1.43 |
| N#CC1(c2ccc(NC(=O)c3cccnc3NCc3ccncc3)cc2)CCCC1 [Apatinib] | 0.27 |
| Cc1cc(O)c(-c2ccc([C@@H](C)CN)cc2)c2c1[nH]c(=O)c1sccc12 [OTS514 hydrochloride] | 1.18 |
| Oc1cc(O)cc(/C=C/c2ccc(O)c(O)c2)c1 [Piceatannol] | 0.74 |
| COc1cc(N2CCC(N(C)C)CC2)ccc1Nc1ncc(Cl)c(Nc2ccccc2P(C)(C)=O)n1 | 0.79 |
| O=C1NC(=O)C(c2ccccc2[N+](=O)[O-])=C1Nc1ccc(O)c(Cl)c1 | 0.16 |
| O=C(O)c1ccc(Nc2ncc3c(n2)-c2ccc(Cl)cc2C(c2c(F)cccc2F)=NC3)cc1 | -0.28 |
| CCN1CCN(Cc2ccc(Nc3ncc(F)c(-c4cc(F)c5nc(C)n(C(C)C)c5c4)n3)nc2)CC1 | 4.97 |
| Cc1cc(CN2CCN(c3c(Br)cnc4nc(-c5ccc(N6CCN(C)CC6)cc5)[nH]c34)CC2)no1 | 1.57 |

| SMILES | thermal shift delta Tm [°C] |
| --- | --- |
| Cn1ncc(Cl)c1-c1cc(C(=O)N[C@H](CN)Cc2ccc(F)c(F)c2)oc1Cl | -0.33 |
| CCS(=O)(=O)Nc1ccc2c(c1)/C(=C(/Nc1ccc(CN3CCCCC3)cc1)c1ccccc1)C(=O)N2 [Hesperadin] | 0.26 |
| CC1(COc2ccc3c(c2)ncn3-c2ccc3cccc(N4CCC(N)CC4)c3n2)COC1 | 1.43 |
| Oc1cccc(-c2nc(N3CCOCC3)c3oc4ncccc4c3n2)c1 | 0.03 |
| O=C(O)c1ccc(-c2c[nH]c3ncc(-c4ccccc4)cc23)cc1C1CCCC1 | 0.46 |
| C[C@H](CN(C)C)Oc1nc(Nc2cc3cccc(Cl)c3cn2)cnc1C#N | 0.44 |
| CC(C)(C)c1nc(-c2ccc(NC(=O)Nc3cccc(C(F)(F)F)c3)c3ccccc23)c2c(N)nccn12 [kira6] | 0.45 |
| COc1ccc(COc2ccc(Cc3cnc(N)nc3N)cc2OC)cc1 | 2.07 |
| COc1cc(-c2cc(-c3ccc(N4CCNCC4)cc3)cnc2C)cc(OC)c1OC | 1.13 |
| CC(C)Nc1cc(-c2c[nH]c(C(=O)N[C@H](CO)c3cccc(Cl)c3)c2)c(Cl)cn1 | 0.37 |
| COc1c(C)c(C(=O)c2ccc(N)c(C(=O)O)c2)n2ccccc12 | 0.42 |
| CN(C)C/C=C/C(=O)Nc1cc2c(Nc3ccc(F)c(Cl)c3)ncnc2cc1O[C@H]1CCOC1 [Afatinib (BIBW2992)] | 4 |
| CN1CC[C@H](c2c(O)cc(O)c3c(=O)cc(-c4ccccc4Cl)oc23)[C@H](O)C1 [Flavopiridol (Alvocidib)] | 0.16 |
| CC(C)Oc1ccc(-c2nn([C@@H](C)c3oc4ccc(F)cc4c(=O)c3-c3cccc(F)c3)c3ncnc(N)c23)cc1F | 0.72 |
| N#Cc1ccc2ncnc(NCCc3ccccc3)c2c1 [Senexin A] | 0.41 |
| CN(C)C/C=C/C(=O)Nc1ccc(C(=O)Nc2cccc(Nc3ncc(Cl)c(-c4c[nH]c5ccccc45)n3)c2)cc1 | 0.47 |
| COc1cc2c(cc1OC)[C@@H]1C(=O)c3ccc4c(c3O[C@@H]1CO2)C=CC(C)(C)O4 [Deguelin] | 0.52 |
| CC(C)(C)c1cnc(CSc2cnc(NC(=O)C3CCNCC3)s2)o1 | 3.68 |
| CNC(=O)c1ccccc1Nc1cc(Nc2ccc(N3CCOCC3)cc2OC)ncc1C(F)(F)F | 0.53 |

What follows are compounds tested on LOC_OS01G13800-cb001 in the same assay as above. Conditions: 12.5 µM; protein concentration 2 µM.
How it was run: as §1

| SMILES | thermal shift delta Tm [°C] |
| --- | --- |
| COc1cc(C(=O)N2CCC(N3CCN(C)CC3)CC2)ccc1Nc1ncc2c(n1)N(C)c1ccccc1C(=O)N2C | 0.41 |
| Cc1nc(Nc2n[nH]c3c2CN(C(=O)N[C@H](CN(C)C)c2ccccc2)C3(C)C)c2sccc2n1 | -0.4 |
| CC(C)(C)c1cc(NC(=O)Nc2ccc(Oc3ccnc4[nH]c(=O)cnc34)cc2F)n(-c2ccccc2)n1 | 0.95 |
| CN1CC[C@H](c2c(O)cc(O)c3c(=O)cc(-c4ccccc4Cl)oc23)[C@H](O)C1 [Flavopiridol HCl] | 0.42 |
| CCC(=O)Nc1cccc(Oc2nc(Nc3ccc(N4CCN(C)CC4)cc3OC)ncc2Cl)c1 | -0.06 |
| N#CC(=C(/N)Sc1ccccc1N)/C(C#N)=C(\N)Sc1ccccc1N | 0.46 |
| Clc1ccc(C2(c3ccc(-c4cn[nH]c4)cc3)CCNCC2)cc1 | 0.44 |
| O=c1c(O)c(-c2cc(O)c(O)c(O)c2)oc2cc(O)cc(O)c12 [Myricetin] | 1.96 |
| CN1CCN(Cc2ccc(NC(=O)Nc3ccc(Oc4ccnc(N)n4)cc3)cc2C(F)(F)F)CC1 | 0.15 |
| CN1CCN(c2nc(C3=C(c4c[nH]c5ccccc45)C(=O)NC3=O)c3ccccc3n2)CC1 [Sotrastaurin] | 0.15 |
| O=C(c1ccc(/C=C/c2n[nH]c3ccccc23)cc1)N1CCNCC1 | -0.18 |
| N#CC1(c2ccc(NC(=O)c3cccnc3NCc3ccncc3)cc2)CCCC1 [Apatinib] | 0.11 |
| Cc1cc(O)c(-c2ccc([C@@H](C)CN)cc2)c2c1[nH]c(=O)c1sccc12 [OTS514 hydrochloride] | 0.58 |
| Oc1cc(O)cc(/C=C/c2ccc(O)c(O)c2)c1 [Piceatannol] | 1 |
| COc1cc(N2CCC(N(C)C)CC2)ccc1Nc1ncc(Cl)c(Nc2ccccc2P(C)(C)=O)n1 | -0.94 |
| O=C1NC(=O)C(c2ccccc2[N+](=O)[O-])=C1Nc1ccc(O)c(Cl)c1 | 0.72 |
| O=C(O)c1ccc(Nc2ncc3c(n2)-c2ccc(Cl)cc2C(c2c(F)cccc2F)=NC3)cc1 | 0.41 |
| CCN1CCN(Cc2ccc(Nc3ncc(F)c(-c4cc(F)c5nc(C)n(C(C)C)c5c4)n3)nc2)CC1 | -0.66 |
| Cc1cc(CN2CCN(c3c(Br)cnc4nc(-c5ccc(N6CCN(C)CC6)cc5)[nH]c34)CC2)no1 | 0.82 |

| SMILES | thermal shift delta Tm [°C] |
| --- | --- |
| Cn1ncc(Cl)c1-c1cc(C(=O)N[C@H](CN)Cc2ccc(F)c(F)c2)oc1Cl | 1.08 |
| CCS(=O)(=O)Nc1ccc2c(c1)/C(=C(/Nc1ccc(CN3CCCCC3)cc1)c1ccccc1)C(=O)N2 [Hesperadin] | -0.97 |
| CC1(COc2ccc3c(c2)ncn3-c2ccc3cccc(N4CCC(N)CC4)c3n2)COC1 | -0.87 |
| Oc1cccc(-c2nc(N3CCOCC3)c3oc4ncccc4c3n2)c1 | 0.75 |
| O=C(O)c1ccc(-c2c[nH]c3ncc(-c4ccccc4)cc23)cc1C1CCCC1 | -0.9 |
| C[C@H](CN(C)C)Oc1nc(Nc2cc3cccc(Cl)c3cn2)cnc1C#N | 0.1 |
| CC(C)(C)c1nc(-c2ccc(NC(=O)Nc3cccc(C(F)(F)F)c3)c3ccccc23)c2c(N)nccn12 [kira6] | 1.09 |
| COc1ccc(COc2ccc(Cc3cnc(N)nc3N)cc2OC)cc1 | 0.44 |
| COc1cc(-c2cc(-c3ccc(N4CCNCC4)cc3)cnc2C)cc(OC)c1OC | -0.6 |
| CC(C)Nc1cc(-c2c[nH]c(C(=O)N[C@H](CO)c3cccc(Cl)c3)c2)c(Cl)cn1 | 0.75 |
| COc1c(C)c(C(=O)c2ccc(N)c(C(=O)O)c2)n2ccccc12 | -0.23 |
| CN(C)C/C=C/C(=O)Nc1cc2c(Nc3ccc(F)c(Cl)c3)ncnc2cc1O[C@H]1CCOC1 [Afatinib (BIBW2992)] | 0.13 |
| CN1CC[C@H](c2c(O)cc(O)c3c(=O)cc(-c4ccccc4Cl)oc23)[C@H](O)C1 [Flavopiridol (Alvocidib)] | 0.35 |
| CC(C)Oc1ccc(-c2nn([C@@H](C)c3oc4ccc(F)cc4c(=O)c3-c3cccc(F)c3)c3ncnc(N)c23)cc1F | 0.18 |
| N#Cc1ccc2ncnc(NCCc3ccccc3)c2c1 [Senexin A] | 0.25 |
| CN(C)C/C=C/C(=O)Nc1ccc(C(=O)Nc2cccc(Nc3ncc(Cl)c(-c4c[nH]c5ccccc45)n3)c2)cc1 | 1.95 |
| COc1cc2c(cc1OC)[C@@H]1C(=O)c3ccc4c(c3O[C@@H]1CO2)C=CC(C)(C)O4 [Deguelin] | 0.41 |
| CC(C)(C)c1cnc(CSc2cnc(NC(=O)C3CCNCC3)s2)o1 | 0.5 |
| CNC(=O)c1ccccc1Nc1cc(Nc2ccc(N3CCOCC3)cc2OC)ncc1C(F)(F)F | 1.17 |
